Hit rate of the full screen: of about 2,100 compounds, about 760 (36%) were called active.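 Rule for the calls: active = thallium-flux fluorescence traces judged by eye to show enhanced or reduced glutamate response, manual score 1 or -1, so both directions (some results past the limit were not filed as active); inactive = the rest, including fluorescent or raised-baseline compounds.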 The list is a sample of the results.
assay: thallium influx changes without GIRK channels – cell-based, HEK-293 rmGlu8, no GIRK, thallium flux, counter-screen for GIRK activator project, confirmation (AID 623868); conditions: thallium flux fluorescence, at 10 µM, actives lie on both sides, codes: 1 enhancer, -1 blocker, 0 none, thallium stimulus containing EC20 glutamate;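 note: extra codes mark interference with 3 for fluorescent and 4 for baseline rise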

Row | SMILES | manual score
1 | O=C(NC(=S)N1CCc2ccccc21)c1ccccc1 | 1 (active)
2 | Cc1c(C(=O)N2CCc3ccccc32)oc2c1C(=O)CC(C)(C)C2 | 0 (inactive)
3 | Cc1ccc(C2c3c(oc4ccc(Cl)cc4c3=O)C(=O)N2CCCN2CCOCC2)o1 (centres undefined) | 1 (active)
4 | COc1ccccc1NC(=O)c1ccc(S(=O)(=O)N2CCCC2)cc1 | 0 (inactive)
5 | CCOc1ccc(NC(=O)NC23CC4CC(CC(C4)C2)C3)cc1 | 0 (inactive)
6 | CCN1C(=O)/C(=C/c2ccc(C)s2)NC1=S | 0.5 (inactive)
7 | CCn1c(=O)c(C(=O)NCCCO)c(O)c2ccccc21 | 0 (inactive)
8 | COC(=O)COc1ccc(S(=O)(=O)Nc2ccccc2C(=O)OC)cc1 | -0.5 (inactive)
9 | CCOc1cc(-c2noc(-c3cccnc3)n2)ccc1OC | 0 (inactive)
10 | CC1CCCCN1CC(=O)Nc1ccc(Oc2ccccc2)cc1 (centres undefined) | 0 (inactive)
11 | CCOc1ccc(NC(=O)Cn2nnc(-c3ccccc3F)n2)cc1 | 0 (inactive)
12 | CN(C)c1nc2ccccc2c(N)c1-c1ccccc1 | 0 (inactive)
13 | CCCCCCN1C2=NCCN2c2ccccc21 | 0 (inactive)
14 | CCCc1noc2c1/C(=N\O)CC(CC(C)SCC)C2 (centres undefined) | 0 (inactive)
15 | COc1c2occc2c(OC)c2c(=O)cc(C(F)(F)F)oc12 | 0 (inactive)
16 | Cc1ccc(C2CC2C(=O)NNC(=S)Nc2cccc(Cl)c2)cc1 (centres undefined) | 0 (inactive)
17 | Cc1ccccc1C(=O)N/N=C/c1ccc([N+](=O)[O-])s1 | 0 (inactive)
18 | COc1cc(OC)cc(C(=O)NC(=S)N2CCN(c3ccc(C(F)(F)F)cc3[N+](=O)[O-])CC2)c1 | 1 (active)
19 | CCOC(=O)c1ccc(N2C(=O)C(O)=C(C(C)=O)C2c2ccccc2)cc1 (centres undefined) | -0.5 (inactive)
20 | CC(C)(C)C(=O)NC(=S)NNC(=O)c1sc2ccccc2c1Cl | 1 (active)
21 | O=c1c2cccnc2[nH]c(=S)n1Cc1ccccc1 | 1 (active)
22 | CCN(CC)CCCn1c(=S)[nH]c2cc(Cl)ccc2c1=O | 0 (inactive)
23 | Cc1ccc(C)c(NC(=S)c2nc3ccccc3s2)c1 | 1 (active)
24 | Cc1ccc(NC(=O)Cc2ccccc2Cl)cc1S(=O)(=O)N(C)C | 0 (inactive)
25 | O=C(NC(=S)Nc1ccccc1)c1cc(-c2ccccc2)nc2ccccc12 | 0.5 (inactive)

Row | SMILES | manual score
26 | O=C(O)CC/C(=C\c1cc([N+](=O)[O-])ccc1Cl)c1nc2ccccc2s1 | -1 (active)
27 | CCOc1ccc(-c2nc(-c3ccc(OC)c(OC)c3)no2)cc1OCC | 0 (inactive)
28 | COc1ccccc1-n1cnnc1SCC(=O)c1cc(C)n(Cc2cccs2)c1C | 0 (inactive)
29 | COc1ccc(-c2ccnc3nc(Sc4ncc(C(F)(F)F)cc4Cl)nn23)cc1 | 0 (inactive)
30 | CC(C)N(CCn1c(=S)[nH]c2ccccc2c1=O)C(C)C | 1 (active)
31 | O=S(=O)(Nc1cc(Cl)ccc1N1CCCCC1)c1cccs1 | 1 (active)
32 | CCN(CC)c1ccc2cc(C(=O)NNC(=O)c3ccc(S(=O)(=O)N4CCCCC4)cc3)c(=O)oc2c1 | 0 (inactive)
33 | CCN(CC)CCN(CC)Cc1ccccc1Br | 0 (inactive)
34 | CN(C)S(=O)(=O)c1cccc(NC(=O)COc2cccc(C#N)c2)c1 | 0 (inactive)
35 | C/C(=N\NC(=O)c1ccccc1)c1nc2ccccc2n1C | 0 (inactive)
36 | CCCn1nnnc1NC(=O)c1ccc2ccccc2c1 | 1 (active)
37 | CC(O)c1nc2ccccc2n1C1CCCCC1 (centres undefined) | 0 (inactive)
38 | Cc1ccc(OCC(=O)NC(=S)Nc2cccc(C)n2)cc1 | 1 (active)
39 | Cc1ccc(NC(=O)COn2nnc3ccc(S(=O)(=O)N(C)C)cc32)cc1F | 0 (inactive)
40 | Cc1ccc(C(=O)CC(=O)c2cc(Cl)ccc2O)cc1 | 0 (inactive)
41 | COc1cccc2sc(Nc3nnc(-c4cccs4)o3)nc12 | 1 (active)
42 | Nc1nnc(C(=O)c2ccccc2N)s1 | 0 (inactive)
43 | Cc1ccccc1C(=O)NNC(=S)NC(=O)c1ccccc1 | 1 (active)
44 | C/C(=N/NC(=O)c1ccncc1)c1cc2ccc(O)cc2oc1=O | 0 (inactive)
45 | O=C(CSc1nnc(-c2cccnc2)o1)OC1CCCCC1 | -0.5 (inactive)
46 | CN(C(=O)CSC1=Nc2ccccc2C2=NC(c3ccccc3)C(=O)N12)C1CCCCC1 (centres undefined) | -1 (active)
47 | COCCn1c(=S)[nH]c2cc(C(=O)N3CCN(c4ccc(F)cc4)CC3)ccc2c1=O | 0 (inactive)
48 | CCCCN(CCCC)S(=O)(=O)c1ccc(NC(=O)c2ccc([N+](=O)[O-])cc2Cl)cc1 | 0 (inactive)
49 | CCOC(=O)N1CCN(c2ccc3nnnn3n2)CC1 | 0 (inactive)
50 | O=C(NC(=S)N(Cc1ccccc1)Cc1ccccc1)c1ccccc1F | 1 (active)

Row | SMILES | manual score
51 | O=C(CNC(=S)NC(=O)c1cccs1)c1ccccc1 | 1 (active)
52 | CN(C1CCCCC1)S(=O)(=O)c1ccc(NC(=S)NC(=O)c2cccs2)cc1 | 1 (active)
53 | O=C(Nc1ccc(F)cc1)c1cccc2c1C(=O)N(Cc1ccccn1)C2 | 0 (inactive)
54 | CC(C)CCn1c(CN2CCN(Cc3ccccc3)CC2)nc2c1c(=O)[nH]c(=O)n2C | 0 (inactive)
55 | C/C(=N\NC(=S)Nc1cccc(C)c1)c1cccc(N)c1 | 1 (active)
56 | COC(=O)c1ccccc1NC(=O)Nc1cnccn1 | 0 (inactive)
57 | Cc1ncoc1C(=O)Nc1ccc(Oc2ccccc2)cc1 | 0 (inactive)
58 | CCCCOC(=S)NC(=O)c1sc2ccccc2c1Cl | 1 (active)
59 | Cc1nn(CC(=O)Nc2ccc(Cl)c(S(=O)(=O)N(C)C)c2)c(C)c1[N+](=O)[O-] | 0 (inactive)
60 | CCCCn1c(CN(Cc2ccccc2)Cc2ccccc2)nc2c1c(=O)n(C)c(=O)n2C | 0 (inactive)
61 | S=C(N/N=C/c1ccccc1Cl)Nc1ccccc1 | 0 (inactive)
62 | COC(=O)c1ccc2c(=O)n(CC3CCCO3)c(=S)[nH]c2c1 (centres undefined) | 1 (active)
63 | Cc1cc2nc(CCN(C(=S)NCC(C)C)C3CCCC3)[nH]c2cc1C | 0 (inactive)
64 | CC(C)CNC(=S)NC(=O)c1ccccc1Cl | 1 (active)
65 | Cc1ccc(-c2n[nH]c(=S)n2/N=C/c2ccc(C)s2)cc1 | 1 (active)
66 | COc1cccc(/C=N/n2c(-c3cccs3)n[nH]c2=S)c1 | 1 (active)
67 | CCOC(=O)C1=C(C)NC(=O)NC1c1ccc(Br)o1 (centres undefined) | 0 (inactive)
68 | FC(F)(F)c1cccc(NC(=S)NCc2ccccc2)c1 | 0 (inactive)
69 | O/N=C/c1cc(Cl)ccc1OCc1cccc2ccccc12 | 0 (inactive)
70 | O=C(Nc1cccc(Cl)c1)Nc1nccs1 | 0 (inactive)
71 | COc1cc(OC)cc(-c2nnc(Nc3nc4c(F)cccc4s3)o2)c1 | 1 (active)
72 | COC(=O)NC(=S)Nc1ccc(Oc2ccc(Cl)cc2Cl)c(Cl)c1 | 1 (active)
73 | CCCCn1c(SCc2nc(N)nc(Nc3ccccc3C)n2)nc2ccccc2c1=O | 0 (inactive)
74 | O=C(NC(=S)Nc1cccc(Cl)c1N1CCCC1)c1ccc(-c2cccc([N+](=O)[O-])c2)o1 | 0 (inactive)
